# From PubChem
# Vif inh: blocks HIV Vif function. HEK293T cells, Vif self-association by quenched fluorescence, imaging, 24 h. inhibition, % at 7.49 µM. 0.35% of 340,000 active; in the data active = inhibition above about 50%, passing the limit was not always enough; inconclusive = no clear call, values can overlap the other calls; inactive = below about 31%
# Glyco luc inh: blocks N-linked glycosylation in D54 reporter cells; D54 ERlucT glycosylation luciferase reporter, 24 h; percent of 100 nM tunicamycin response; reporter increase, % at 12.5 µM; 0.23% of 360,000 active;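 active = mean luciferase reporter signal, scaled so untreated is 0 and the glycosylation-blocking control 100, at or above a set limit in every replicate; inconclusive = mean reaches the limit but not every replicate does; inactive = mean below the limit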;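 also: luciferase carries N-glycosylation sites so blocking glycosylation raises the light; 0% = median of neutral control wells and 100% = median of 100 nM tunicamycin wells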
# esBAF inh: inhibitors of esBAF chromatin remodeling in mouse ES cells. Bmi1-luciferase knock-in reporter, 24 h; 100% = twice the neutral-well signal. reporter increase, % at 12.5 µM. 2% of 350,000 active. AID 602393; in the data active = activation above about 40%; inconclusive = no clear call, values can overlap the other calls;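 also: 0% = median of the plate's neutral control wells and 100% = double that signal; a rise in the Bmi1 reporter signal indicates esBAF inhibition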
# PvdQ inh: P. aeruginosa PvdQ acylase inhibition | purified PvdQ acylase, fluorescence plate reader | 0.063% of 340,000 active | AID 488965 | inhibition, % at 10 µM; in the data active = inhibition above about 30%, passing the limit was not always enough; inconclusive = no clear call, values can overlap the other calls;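 also: 0% = vehicle neutral wells and 100% = reference inhibitor wells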
# MITF act: MITF TRPM1 promoter activation in melanoma cells | SK-MEL-5 TRPM1-promoter luciferase, 24 h; % of positive control, neutral wells = 0 | activation, % at 12.5 µM | 0.75% of 300,000 active | AID 588334;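 active = mean activation of at least 80% with every replicate also reaching 80%; inconclusive = mean reaches 80% but some replicate falls short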;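 also: 0% = neutral control wells and 100% = parthenolide positive control wells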
# Wnt act: activators of Wnt/beta-catenin signaling; activation, % at 9.35 µM; 1.2% of 300,000 active; Wnt/beta-catenin reporter cell assay, activator, plate reader; in the data active = activation above about 30%, passing the limit was not always enough; inconclusive = no clear call, values can overlap the other calls;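 also: 0% = neutral control wells and 100% = positive control wells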
# Active calls of the source: *; u = inconclusive; x = no result given. Sampled rows, rich in hits. Any-hit rate of the full collection: about 2.9%.
SMILES,Vif inh,Glyco luc inh,esBAF inh,PvdQ inh,MITF act,Wnt act
COc1ccc(OC)c(Nc2nc(-c3c(C)nc4ncccn34)cs2)c1,-11,42*,0,-7,-10,3
COc1ccc(-c2cn3cccc(C)c3n2)cc1Br,-11,-2,99*,6,50,35*
COc1cccc(C(=O)O/N=C(\N)c2ccc(C)cc2)c1,4,-8,43,7,59,29
Cc1nc2ccc(NC(=O)c3sccc3C)cc2s1,-7,-6,46*,-13,44,12
CCCN1C[C@H](C)[C@@H](OC)CN(C)C(=O)c2cc(NC(=O)Nc3cccc(OC)c3)ccc2OC[C@H]1C,x,x,-2,x,x,x
CC(C)COC(=O)c1ccc(NC(=O)C2C3CCC(C3)C2C(=O)O)cc1 (stereo not drawn),-8,0,58*,8,56,1
CCCNC(=O)Nc1ccc2c(c1)C(=O)N(C)C[C@@H](OC)[C@H](C)CN(C(C)=O)[C@@H](C)CO2,x,x,2,x,x,x
COc1ccc(-c2noc(-c3ccccc3F)n2)cc1,-7,-13,-15,23,33,14
O=c1oc2ccccc2cc1-c1nnc(NCc2ccco2)s1,3,-6,3,-6,x,72*
C[C@H]1CCCCO[C@@H](CN(C)C(=O)Nc2ccc3c(c2)OCO3)[C@@H](C)CN([C@@H](C)CO)C(=O)c2cc(NS(=O)(=O)c3cn(C)cn3)ccc2O1,x,x,-2,x,x,x
CCNC(=O)COc1ccc(-c2ccccc2)cc1,-1,-1,19,-8,x,40*
Cn1c2ccccc2c(=O)c2ccc(-c3ccc4c(c3)OCO4)cc21,-3,0,49*,-3,84*,41*
C=CCN=c1scc(-c2ccco2)n1/N=C/c1ccc(O)c(O)c1O,22,-1,x,-8,39,42*
CC[n+]1c(/C=C/C=C/N(C(C)=O)c2ccccc2)sc2ccccc21,162*,-4,5,-3,-43,-1
O=C(CN1CCOCC1)N[C@@H]1CC[C@H](CCNC(=O)Nc2cc(F)ccc2F)O[C@H]1CO,x,x,3,x,x,x
CC(C)NC(=O)N(C)C[C@H]1OCCCC[C@H](C)Oc2ccc(NS(=O)(=O)c3cccs3)cc2C(=O)N([C@@H](C)CO)C[C@@H]1C,x,x,-1,x,x,x
Cc1csc(SCC(=O)Nc2nc(-c3ccccc3)cs2)n1,x,0,15,-1,-7,x
Cc1cccnc1Sc1c([N+](=O)[O-])ncn1C,-17,2,3,-3,x,x
Cc1cccc(C(=O)Nc2sc(-c3ccccc3)cc2C(=O)O)c1,5,6,68*,-8,93*,26
C/C(NC(=O)c1cccs1)=C1\C(=O)C[C@@H]2[C@H]1C2(C)C,-9,2,44*,-13,74,29
COCCN(C[C@H]1N[C@H](CO)[C@@H]1c1ccc(-c2ccc(F)cc2)cc1)C(C)=O,x,x,1,x,x,x
CCCN1C[C@H](C)[C@H](OC)CN(C)C(=O)c2cc(NC(=O)C3CCC3)ccc2OC[C@@H]1C,x,x,-6,x,x,x
C[C@@H]1CN([C@H](C)CO)C(=O)c2cccc(NS(=O)(=O)c3ccc(F)cc3)c2O[C@H]1CN(C)S(=O)(=O)c1ccc(F)cc1,x,x,-1,x,x,x
Cc1noc(C)c1-c1ccc(C(=O)NC2CCCCC2)c2occc12,10,11,53*,x,x,24
C[C@@H]1CN([C@H](C)CO)C(=O)c2cc(NC(=O)Nc3ccc(C(F)(F)F)cc3)ccc2O[C@@H](C)CCCCO[C@@H]1CN(C)C(=O)Cc1ccccc1,x,x,-1,x,x,x
SMILES,Vif inh,Glyco luc inh,esBAF inh,PvdQ inh,MITF act,Wnt act
O=C(Nc1nccs1)c1ccc2sc([C@H]3C[C@H](O)[C@@H](CO)O3)nc2c1,-6,1,37,x,x,27
Nc1c(N(CCC2=CCCCC2)C(=O)COc2ccc(F)cc2)c(=O)[nH]c(=O)n1Cc1ccccc1,19,55*,-12,-15,-92,x
C[C@H](CO)N1C[C@H](C)[C@H](CN(C)Cc2ccc(C(F)(F)F)cc2)OCCCC[C@H](C)Oc2ccc(NC(=O)CCCN(C)C)cc2C1=O,x,x,-9,x,x,x
O=C(CN1CCOCC1)NCC[C@H]1CC[C@H](NC(=O)c2ccccc2F)[C@@H](CO)O1,x,x,3,x,x,x
COC(=O)CCC(=O)Nc1sc2c(c1C#N)CCCC2,0,0,-7,-11,-18,-3
Cc1cccc(-c2cc3nc(C)cc(C)n3n2)c1,-27,-2,66*,14,28,-1
CC(C)NC(=O)N(C)C[C@@H]1Oc2ccc(NC(=O)Nc3cccc4ccccc34)cc2C(=O)N([C@@H](C)CO)C[C@@H]1C,x,x,-2,x,x,x
CCS(=O)(=O)N[C@H]1CC[C@@H](CC(=O)NCc2ccccn2)O[C@H]1CO,x,x,4,x,x,x
C[C@H](CO)N1C[C@H](C)[C@H](CN(C)Cc2ccc(Oc3ccccc3)cc2)Oc2ccc(NC(=O)CCN3CCOCC3)cc2CC1=O,x,x,-4,x,x,x
CCN1CCN(Cc2ccccc2NC(=O)Nc2ccc(C)cc2)CC1,7,-4,43*,-7,76,x
COc1ccc(CN=C2NN=C(c3ccc(Cl)cc3)CS2)cc1,2,1,x,-2,20,1
CC(C)C(=O)N1CCC1(C)C(=O)Nc1cc(-c2ccccc2)nn1C (stereo not drawn),16,-3,50*,x,x,11
COc1cccc2sc(N)nc12,-7,2,1,7,7,8
O=C(COC(=O)c1ccccc1)c1ccc(S(=O)(=O)N2CCCCC2)cc1,x,-3,5,-12,-6,-1
C[C@@H]1CN([C@@H](C)CO)C(=O)c2cc(NC(=O)c3ccncc3)ccc2O[C@@H](C)CCCCO[C@H]1CN(C)Cc1ccccc1,x,x,1,x,x,x
COc1ccc(-c2cn3c(C)c(C(=O)Nc4cccc(C)n4)sc3n2)cc1,-10,-4,55*,16,13,-1
CC(=O)Nc1ccc(NC(=O)[C@@H]2CCCC[C@@H]2C(=O)O)cc1,83*,2,0,0,-5,-1
Cc1csc(NC(=O)c2cc(C)on2)n1,x,-7,2,-14,55,40*
Cn1c(SCC(=O)c2ccccc2)nnc1-c1ccco1,10,0,34,-5,30,40*
O/N=C\c1ccc(-c2ccccc2)o1,x,2,55*,-11,37,0
O=C(Nc1ccc(Cl)cc1F)c1cccc2ccccc12,-3,1,47*,-16,x,10
